Results on 62 molecules are retold here after PubChem BioAssay AID463190 (Sanford-Burnham Center for Chemical Genomics, 2010).

About 7,300 (2.2%) of roughly 330,000 compounds were called active. The sample holds actives, similar compounds and a random draw of the others, so the mix is not that of the screen.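 How the source made its calls: active means inhibition of at least 40%; inactive means the rest.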

One may read the inhibition as the drop in the measured response relative to a control, in per cent.

The assay is described as follows: growth inhibitors of tim10-1 mutant yeast, primary screen, luminescence, uHTS (AID 463190).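 Further: mutant grown at 25 °C; 0% = DMSO wells with yeast and 100% = wells holding no yeast.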 The conditions noted are these: S. cerevisiae tim10-1 ts strain growth, BacTiter-Glo, 24 h; at 20 µM; active compounds read high.
As to `Oc1[nH]c2ccc(Br)cc2c1N=Nc1nn[nH]n1`, the inhibition was 16.7% (inactive). On to `CCOc1cc(C)ccc1OCc1nnc(SCC(=O)Nc2cccc(C(=O)O)c2)n1-c1ccccc1`, for which the inhibition is 4.93% (inactive). The value for `CN(Cc1c(F)cccc1Cl)C(=O)CNC(=O)c1ccc2c(c1)OCO2` was 7.42% (inactive); that for `C=CCn1c(SCc2c(C(=O)OC)sc(N)c2C(=O)OC)nnc1-c1ccc(Cl)cc1` was 15.3% (inactive); that for `O=C(Nc1ccon1)c1nc[nH]c1C(=O)NCc1ccccc1` was 7.98% (inactive). On to `Cc1cc([N+](=O)[O-])c(-c2ccc(/C=N/n3cnnc3)o2)cc1Cl`, for which the inhibition was 16.2% (inactive). `Cc1ccc(-c2cn3cc(C)ccc3n2)cc1`: the inhibition is 51.8% (active). The value for `NS(=O)(=O)c1ccc(CCNC(=O)c2nc(CS(=O)(=O)c3ccc(Cl)cc3)no2)cc1` was -1.2% (inactive); that for `COC(=O)c1ccc(S(=O)(=O)N2CCc3ccccc3C2)cc1` was -7.78% (inactive); that for `O=c1c(Cl)c(NCc2ccc(F)cc2Cl)cnn1C12CC3CC(CC(C3)C1)C2` was 43.1% (active). For `COc1cc(Cl)c(C)cc1NC(=O)[C@@H]1CCCN1C(=O)c1cccs1`, the inhibition was 31.3% (inactive). Take `COc1ccc(/C=C/C(=O)c2ccc(NS(=O)(=O)c3ccc(C)cc3)cc2)cc1O`: the inhibition was 31.4% (inactive). As for `COc1ccc(CN2CC(C(=O)NCCc3ccc(Cl)cc3)CC2=O)cc1` (configuration not stated), the figure is -2.13% (inactive). The value for `CCOC(=O)N1CCC(NC(=O)C(NS(=O)(=O)c2ccc3c(c2)CCN3C(=O)CC)C(C)C)CC1` (configuration not stated) was -1.74% (inactive); that for `Cc1cc(C(=O)Nc2c(C)nn(Cc3ccccc3)c2C)on1` was 1.72% (inactive). As for `COc1cc(SC)ccc1C(=O)N(Cc1ccccc1)c1ccccc1`, the figure is 26.9% (inactive); as for `O=C(CCNS(=O)(=O)c1ccc(Br)cc1)NCC1CCCO1` (configuration not stated), 1.09% (inactive); as for `CCOC(=O)c1sc(=NC(=O)/C=C/c2cccs2)n(C)c1C`, 9.93% (inactive).

For the molecule `Cc1onc(-c2ccccc2)c1C(=O)Nc1ccccc1C#N`, the inhibition was 25% (inactive). The value for `Fc1ccccc1-c1cc2cc3c(cc2cn1)OCO3` was -19.8% (inactive); that for `CCCCC(O)(CCCC)C(=O)NN(C(=O)CCl)c1ccccc1` was 49.5% (active). Regarding `N/C(=N\OC(=O)/C=C/c1ccccc1)c1ccc(Br)cc1`, the inhibition was 25.9% (inactive). With `O=C(c1ccccc1)N1CCC(CC2CC(c3ccc(Cl)cc3)=NO2)(C(=O)NCC2CCCCC2)CC1` (configuration not stated), the inhibition was 41.2% (active).

For `CCOC(=O)/C=C/c1ccc(C(F)(F)F)cc1S(=O)(=O)NC(C)(C)C`, the inhibition is 44.1% (active).

Turning to `S=c1ccc2ccccc2[nH]1`, the inhibition is 8.36% (inactive). Take `FC(F)(F)Oc1ccc(NC(=S)NCc2ccccc2)cc1`: the inhibition was 41.8% (active). As for `c1ccc(-c2cnc(CN3CCN(c4ccccc4)CC3)o2)cc1`, the figure is 2.4% (inactive); as for `O=C(/C=C/c1ccc(N2CCOCC2)cc1)c1ccccc1`, 36.1% (inactive). The value for `C=CCNC(=S)NNC(=O)COc1c(Cl)cc(Cl)cc1Cl` was 37.3% (inactive). The value for `CC(=O)N1CCN(CC(=O)Nc2ccc(SC(F)F)cc2)CC1` was -0.192% (inactive); that for `COc1ccccc1N1CCN(C(=O)c2cc(=O)c3cc(C)cc(C)c3o2)CC1` was 45.3% (active). With `C[C@@H](C(=O)N1CCNCC1)n1cc(CCC(=O)O)nn1`, the inhibition was -7.39% (inactive).

For `Cc1ccc(C(C[N+](=O)[O-])c2c(C)cc3ccccn23)cc1` (configuration not stated), the inhibition is 41.6% (active). The value for `O=S(=O)(/N=C(/Nc1ccccn1)c1ccccc1)c1ccc(Cl)cc1` was 20.8% (inactive); that for `Cc1c(C(=O)O)nnn1-c1nonc1N` was 3.56% (inactive); that for `Cc1cc(C)n(Cc2cnc(N3CCOCC3)s2)n1` was 10.6% (inactive). The value for `CCOc1ccc(-n2c(SCC(=O)NC3CCS(=O)(=O)C3)nnc2-c2cccnc2)cc1` (configuration not stated) was 7.61% (inactive). As to `COc1ccc(CC(=O)N[C@@H]2c3cc(OC)c(OC)cc3C[C@H]2OCc2ccccc2)cc1`, the inhibition was 15.2% (inactive). For `CN(c1ccccc1)S(=O)(=O)c1ccc(NC(=O)COc2ccccc2)cc1`, the inhibition was 40.2% (active). The value for `O=C(O)CSC(NC(=O)c1cccnc1)(C(F)(F)F)C(F)(F)F` was -2.15% (inactive). The value for `Cc1cccnc1NC(=O)c1cccc(S(=O)(=O)N2CCN(c3ccc(F)cc3)CC2)c1` was 23.8% (inactive); that for `CCOC(=O)c1sc(N)c(C#N)c1COC(=O)C1=COCCO1` was 9.07% (inactive). For the molecule `CN(CC(=O)Nc1ccc(F)cc1)C(=O)c1ccc(-c2ccc(Cl)cc2)o1`, the inhibition was 21.8% (inactive).

For the molecule `CCS(=O)(=O)c1cc([N+](=O)[O-])c(Sc2ccccc2N)s1`, the inhibition is 7.45% (inactive). The value for `Cc1cc(C)c(NC(=O)c2oc3ccccc3c2COc2ccccc2)c(C)c1` was 17% (inactive); that for `COc1ccc2c(c1)C(NS(=O)(=O)OCC(Cl)(Cl)Cl)CCC2` (configuration not stated) was 45.1% (active). The value for `Clc1ccc(C2CC(c3cccs3)n3ncnc3N2)cc1Cl` (configuration not stated) was 44.6% (active); that for `Cc1cc(C(=O)OCC(=O)Nc2ccc(F)c(F)c2)c(C)o1` was -15.7% (inactive); that for `CCn1nc(C(=O)NNS(=O)(=O)c2cc(/C=C/C(=O)O)cc(OC)c2OC)c2ccccc2c1=O` was -3.64% (inactive). As for `COc1ccc(NC(=O)C2COc3ccccc3O2)cc1` (configuration not stated), the figure is 21.5% (inactive); as for `Cc1ccc(NS(=O)(=O)c2ccc(C(=O)NCCCN3CCOCC3)cc2)cc1`, -36% (inactive).

In the case of `CCOC(=O)c1nnn(-c2nonc2-n2cccc2)c1CN1CCC(C(=O)OCC)CC1`, the inhibition was 31.9% (inactive).

For the molecule `Cc1ccc(-n2[nH]c(C)c(/C=N/NC(=O)c3cccc([N+](=O)[O-])c3)c2=O)cc1C`, the inhibition is 6.18% (inactive). The value for `Cc1[nH]c(=O)c(C(=O)/C=C/c2ccccc2)c2c1CCCC2` was 46.1% (active); that for `COc1cc(C=O)ccc1Oc1nnnn1-c1ccccc1` was 22.8% (inactive); that for `CC1=C(C(N)=O)C(c2ccc(F)cc2)n2nc(CCCO)nc2N1` (configuration not stated) was 15.6% (inactive). As for `C/C=C(/C)C(=O)O[C@@H]1c2cc3c(c4c2[C@@]2(CO4)C(=O)C(OC)=C(OC)C=C2C[C@@H](C)[C@H]1C)OCO3`, the figure is 13.3% (inactive); as for `Cc1cccc(C)c1NC(=O)CN1C(=O)C(C)Oc2ccccc21` (configuration not stated), 3.34% (inactive).

Take `CCCC(NCC(=O)Nc1ccccc1C(=O)NC1CC1)c1ccccc1` (configuration not stated): the inhibition is 11.8% (inactive). The value for `Nc1cc(OC(=O)c2ccccc2Br)nn1S(=O)(=O)c1ccccc1` was 57.5% (active); that for `Cc1ccnc(SCCn2c(N(C)Cc3ccccc3)nc3c2c(=O)n(C)c(=O)n3C)n1` was 30% (inactive); that for `CN(CC(=O)Nc1cccc(F)c1)C(=O)C1CSC2(C)CCC(=O)N12` (configuration not stated) was 2.74% (inactive).
